The source of these data is PubChem BioAssay.

The test system of experiment [1] is Wnt5a (protein binding on small-molecule microarray). The experiment is described as follows: small molecules binding Wnt5a protein – biophysical, small-molecule microarray, 635/667 nm fluorescence, primary screen (AID 1142).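 Further: fluorescence read at 667 nm with signal to noise per printed feature.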 The conditions noted are these: 635 nm fluorescence, higher = more signal.
The nature of experiment [2]: ATP-based viability of Huh7 replicon cells – cell-based, CellTiter-Glo luminescence, basal, 48 h, cytotoxicity control for HCV replication inhibitor project, primary screen (AID 1143).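 Further: Huh7 hepatoma cells carrying a hepatitis C replication reporter with no stimulus; test concentration not given here.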 The conditions noted are these: higher = more signal, called active from +8 up or from −8 down.
The nature of experiment [3]: Pseudomonas biofilm growth suppression – PAO1 strain, BacTiter-Glo luminescence, LB-PBS, primary screen (AID 1144). To be noted: P. aeruginosa PAO1 biofilm, 12 h, higher = more signal.
Experiment [4] in a line: basal CRE-LacZ reporter activity in PC12 – cell-based, unstimulated, primary screen (AID 1145). To be noted: no forskolin, luminescence, 4.5 h, higher = more signal, called active from +8 up or from −8 down.
The nature of experiment [5]: forskolin-driven CRE-LacZ activity in PC12 – cell-based, CRE-LacZ reporter, forskolin-stimulated, primary screen (AID 1146).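 Further: PC12 cells with 6xCRE LacZ reporter stimulated by forskolin 10 µM; beta-galactosidase reporter signal reflecting CREB driven transcription.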 To be noted: luminescence, 4.5 h, higher = more signal, called active from +8 up or from −8 down.
Experiment [6] has as its target Streptavidin (Streptomyces avidinii) (UniProt P22629). Put plainly: compounds binding control protein streptavidin – biophysical, small-molecule microarray, 635/667 nm fluorescence, artefact control for SMM compound annotation, primary screen (AID 1147).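 Further: signal reflects streptavidin binding to arrayed compounds as a control protein.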 To be noted: higher = more signal.
A short description of experiment [7]: probe aInhba binding on compound microarray – biochemical, small-molecule microarray, 635/667 nm fluorescence, primary screen (AID 1148).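 Further: score merges 667nm spot fluorescence with signal-to-noise for antibody binding to printed compounds.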 The conditions noted are these: higher = more signal.
Experiment [8] has as its target Torsin-1A (Homo sapiens) (UniProt O14656). Put plainly: TOR1A wild-type binding on microarray – cell lysate, small-molecule microarray, lysate, 635/667 nm, primary screen (AID 1149). The conditions noted are these: COS7 hTOR1A-WT lysate, 635 nm fluorescence, higher = more signal.
For experiment [9] the target is unchanged. Put plainly: torsin A mutant lysate binding on microarrays – cell lysate, small-molecule microarray, COS7 lysate, 635/667 nm fluorescence, primary screen (AID 1150).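 Further: score pools 667 nm emission and signal to noise measuring lysate protein binding.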 The conditions noted are these: COS7 hTOR1A mutant lysate, 635 nm fluorescence, higher = more signal.
Experiment [10] deals with Sonic hedgehog protein (Shh). The experiment is described as follows: Sonic hedgehog microarray binding compounds – biochemical, small-molecule microarray, 635/667 nm fluorescence, primary screen (AID 1151).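 Further: Shh protein binding to compounds spotted on small-molecule microarray slides; score combines spot fluorescence intensity with signal-to-noise across triplicate slides.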 The conditions noted are these: 635 nm fluorescence, higher = more signal.

Active and inactive are the calls of the source. Unless noted, how the calls were made is not given here.

Sequence of Torsin-1A (Homo sapiens) (O14656 whole entry, looked up): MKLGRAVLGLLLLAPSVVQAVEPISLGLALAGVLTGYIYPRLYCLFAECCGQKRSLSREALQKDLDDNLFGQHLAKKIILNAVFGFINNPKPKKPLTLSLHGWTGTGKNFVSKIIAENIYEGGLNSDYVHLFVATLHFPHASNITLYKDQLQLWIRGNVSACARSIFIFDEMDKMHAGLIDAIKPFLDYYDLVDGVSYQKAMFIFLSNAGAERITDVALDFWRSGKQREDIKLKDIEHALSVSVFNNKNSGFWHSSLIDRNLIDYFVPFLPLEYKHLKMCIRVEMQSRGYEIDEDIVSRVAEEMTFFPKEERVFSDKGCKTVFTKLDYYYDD
Sequence of Streptavidin (Streptomyces avidinii) (P22629 whole entry, looked up): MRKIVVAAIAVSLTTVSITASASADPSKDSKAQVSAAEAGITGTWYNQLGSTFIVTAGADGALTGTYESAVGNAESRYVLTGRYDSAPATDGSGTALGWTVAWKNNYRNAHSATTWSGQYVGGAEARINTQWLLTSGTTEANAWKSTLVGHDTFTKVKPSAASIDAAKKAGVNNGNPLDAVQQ

`CCCC1(C(=O)OC)C=C2C(=C(C)C(=O)C2C)CN1` (stereo not given): the composite z-score in experiment [1] is 0.0439; in experiment [6], -0.381; in experiment [7], 0.0487; in [8] it was 0.149; in experiment [9], -0.0341; in experiment [10] it was -0.552. Besides, the z-score in experiment [2] was 0.442 (inactive); in experiment [3] it was -0.473 (inactive); in experiment [4], 2.3 (inactive); in experiment [5], 2.15 (inactive).
In the case of `C=CCC(OC(C)=O)[C@@H]1[C@@H](N(Cc2cccc3ccccc23)C(=O)Cc2ccc(F)cc2)c2cc(OCCCO)ccc2N1C(=O)c1ccc2ccccc2c1` (stereo not given in full), the composite z-score in [1] was 0.107; in experiment [6] it was 0.0722; in experiment [7] it was -0.0774; in experiment [8], -0.035; in experiment [9] it was -0.183; in experiment [10] it was 0.508. For the same compound, the z-score in experiment [2] was -0.156 (inactive); in [3], -1.04 (inactive); in experiment [4] it was -0.724 (inactive); in [5] it was 1.06 (inactive).
For `CCC#CCN(Cc1ccccc1Br)[C@H](/C=C/C1CC1)[C@@H](O)Cc1ccccc1`, the composite z-score in experiment [1] was -0.679; in [6], -0.529; in experiment [7] it was -0.154; in [8], -0.806; in experiment [9], 0.0257; in experiment [10], -0.643. The z-score in experiment [2] is -2.43 (inactive); in experiment [3], -1.23 (inactive); in experiment [4], 2.67 (inactive); in experiment [5], -0.835 (inactive).
In the case of `[N-]=[N+]=Nc1ccccc1[C@@H]1OC(c2ccc(OCCCO)cc2)=N[C@]1(Cc1ccccc1)C(=O)O`, the composite z-score in experiment [1] is 0.343; in experiment [6], 0.723; in experiment [7], 0.207; in experiment [8] it was 0.0692; in [9], 0.285; in [10], -0.0767. Moreover, the z-score in experiment [2] was -0.626 (inactive); in [3] it was 0.693 (inactive); in experiment [4], 1.05 (inactive); in experiment [5] it was -1.43 (inactive).
Consider `COC(=O)[C@@]1(Cc2ccc(F)cc2)[C@H]2c3cc(C(=O)N(C)C)n(CCc4ccc(OC)c(Br)c4)c3C[C@H]2CN1C(=O)c1ccccc1`, for which the composite z-score in experiment [1] was 1.88; in experiment [6], 0.221; in experiment [7], 0.925; in experiment [8] it was 0.005; in experiment [9] it was 0.741; in experiment [10], -1.09. The z-score in [2] was -4.65 (inactive); in experiment [3] it was 0.167 (inactive); in experiment [4], 17.2 (active); in [5] it was 124 (active).
On to `CCOC(=O)C1=C[C@@H](c2ccccc2)N(S(=O)(=O)c2ccc(C)cc2)[C@H]1c1ccc(OC)cc1`, for which the composite z-score in experiment [1] is 0.943; in experiment [6] it was 0.689; in experiment [7] it was 0.29; in [8], 0.162; in [9] it was 0.513; in experiment [10], -0.0921. The z-score in experiment [2] is -2.61 (inactive); in experiment [3], 0.173 (inactive); in experiment [4] it was -0.275 (inactive); in experiment [5] it was -0.0617 (inactive).
As to `COCCCNC(=O)[C@@]1(Sc2ccc(C)cc2)CC(=O)N(C2Cc3ccccc3C2)[C@@H]1c1ccc(CO)cc1`, the composite z-score was -0.228 in experiment [1]; -1.17 in experiment [6]; -0.327 in [7]; -1.86 in [8]; -1.35 in experiment [9]; -1.45 in experiment [10]. For the same compound, the z-score in [2] was -4.69 (inactive); in experiment [3] it was -1.03 (inactive); in experiment [4], 0.685 (inactive); in experiment [5], 1.95 (inactive).
For the compound `O=C(O)[C@@H]1C[C@@H]2C(=O)N3CCC[C@H]3C(=O)N2[C@@H]1c1ccc(O)cc1`, the composite z-score in experiment [1] is 0.357; in experiment [6] it was 0.262; in [7] it was 0.0586; in [8], 0.746; in experiment [9] it was 0.643; in experiment [10], 1.61. Further, the z-score in [2] is -2.79 (inactive); in [3], 0.235 (inactive); in experiment [4] it was 0.0205 (inactive); in [5] it was -1.18 (inactive).
`COCCOC(=O)N1C(=O)[C@@]2(c3cc(C#CC4(O)CCCCCC4)ccc31)[C@H](C(=O)Nc1nc3ccccc3s1)[C@H]1C(=O)O[C@H](c3ccccc3)[C@H](c3ccccc3)N1[C@@H]2c1ccc(O)cc1`: the composite z-score was 0.62 in [1]; 0.857 in [6]; 0.117 in [7]; 0.878 in experiment [8]; 0.753 in [9]; 1.52 in experiment [10]. In addition, the z-score in experiment [2] was -0.804 (inactive); in experiment [3], -0.374 (inactive); in [4], 0.245 (inactive); in experiment [5], 7.33 (inactive).
As to `C=CCOC(=O)[C@@H]1[C@H]2C(=O)O[C@H](c3ccccc3)[C@H](c3ccccc3)N2[C@H](c2ccc(OCCOC(=O)[C@@H]3C[C@@H]4C(=O)N[C@@H](CCCC[N+](C)(C)C)C(=O)N4[C@@H]3c3ccc(O)cc3)cc2)[C@@]12C(=O)Nc1ccc(I)cc12`, the composite z-score in [1] was 0.865; in experiment [6], -0.111; in [7] it was 0.0665; in experiment [8], 1.22; in [9] it was 0.781; in experiment [10] it was 1.83. Further, the z-score in experiment [2] is -0.731 (inactive); in [3], -1.37 (inactive); in experiment [4], -1.35 (inactive); in experiment [5], 0.206 (inactive).
With `Cc1ccccc1C(O)C1C=CC2C(=O)NC(=O)C2N1Nc1ccccn1` (stereo not given), the composite z-score in experiment [1] was -0.155; in [6], -0.15; in experiment [7] it was -0.102; in experiment [8], 0.248; in experiment [9] it was 0.0151; in experiment [10] it was -0.224. In addition, the z-score in experiment [2] is 1.14 (inactive); in [3], -0.767 (inactive); in [4] it was -0.708 (inactive); in experiment [5], -0.474 (inactive).
`COCCOC(=O)N1C(=O)[C@@]2(c3cc(C#CC4=CCCCC4)ccc31)[C@H](c1ccccc1OCCO)N1[C@H](c3ccccc3)[C@H](c3ccccc3)OC(=O)[C@H]1[C@@H]2C(=O)N1CCN(c2ncccn2)CC1`: the composite z-score in experiment [1] amounted to 0.471; in experiment [6], 0.407; in experiment [7], 0.181; in [8], 0.0128; in experiment [9], 0.202; in experiment [10], 0.942. The z-score in experiment [2] is -4.96 (inactive); in experiment [3], -1.23 (inactive); in experiment [4], -1.28 (inactive); in experiment [5], -0.752 (inactive).
On to `CCN(CC)c1ccc(N2CC=CC34O[C@@H]5/C=C\CCCOC(=O)C5[C@H]3C(=O)N(C(C)CO)[C@@H]4C2=O)cc1` (stereo not given in full), for which the composite z-score was -0.367 in [1]; -0.245 in experiment [6]; -0.0986 in experiment [7]; -0.428 in experiment [8]; -0.539 in experiment [9]; 1.19 in [10]. For the same compound, the z-score is 0.307 (inactive) in experiment [2], -1.6 (inactive) in experiment [3], 1.01 (inactive) in experiment [4] and -0.695 (inactive) in experiment [5].
As to `O=C(c1ccccc1)N1C(=O)[C@]2(Cc3ccccc31)N=C(c1ccc(OCCCO)cc1)O[C@@H]2c1ccccc1`, the composite z-score was 1.09 in experiment [1]; 0.431 in experiment [6]; -0.0361 in [7]; 0.357 in [8]; 0.562 in experiment [9]; 2.09 in experiment [10]. For the same compound, the z-score in experiment [2] is -5.16 (inactive); in [3] it was -0.378 (inactive); in [4], 2.67 (inactive); in [5], 2.1 (inactive).
On to `CC(C)[Si](C#CCCCC#N)(O[C@H](c1ccccc1)c1cn(Cc2ccccc2)nn1)C(C)C`, for which the composite z-score is 0.125 in [1]; 0.62 in experiment [6]; -0.157 in [7]; 0.148 in [8]; 0.194 in experiment [9]; 0.531 in experiment [10]. For the same compound, the z-score in experiment [2] is -0.507 (inactive); in experiment [3] it was -0.319 (inactive); in [4] it was 0.773 (inactive); in experiment [5], -0.0473 (inactive).
With `[N-]=[N+]=Nc1ccccc1C[C@]1(C(=O)O)COC(c2ccc(OCCCO)cc2)=N1`, the composite z-score is -0.0485 in experiment [1]; -0.213 in [6]; -0.0405 in experiment [7]; -2.54 in experiment [8]; -1.52 in experiment [9]; -1.14 in experiment [10]. The z-score in [2] was 0.0518 (inactive); in [3] it was -0.812 (inactive); in experiment [4], 1.18 (inactive); in experiment [5], -0.313 (inactive).
As for `COC(=O)C(CC#Cc1ccc2c(c1)[C@]1(C(=O)N2)[C@H](c2ccc(O)cc2)N2[C@H](c3ccccc3)[C@H](c3ccccc3)OC(=O)[C@H]2[C@@H]1C(=O)NC[C@H](O)c1ccccc1)C(=O)OC`, the composite z-score in experiment [1] was 0.0209; in experiment [6], 0.379; in experiment [7], 0.0769; in experiment [8] it was -0.207; in experiment [9], 0.276; in experiment [10], 1.68. In addition, the z-score was -0.075 (inactive) in [2], 0.221 (inactive) in experiment [3], -0.0566 (inactive) in [4] and -0.0638 (inactive) in experiment [5].
